Compounds with a hit are over-represented: about 9.9% of the library has one in this group of screens.
SW480 rerep – induces DNA re-replication in SW480 colon adenocarcinoma cells; SW480 DNA re-replication, Hoechst DNA content imaging, 48 h; Potency, µM (doses to about 46.1 µM), actives largely listed as activators; actives 1.8% (n = 340,000); AID 624297; further: nearly all actives have a fitted effect of over 55% in size
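Per well, 250 cells were exposed to pinned compound for 48 hr. Nuclear DNA was visualised with Hoechst (40 min, 37 C) and total object intensity recorded by fluorescence scanning.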
KB-V1 MDR tox – kills drug-selected multidrug resistant KB-V1 cells; KB-V1 MDR cells viability, CellTiter-Glo, 72 h; Potency, µM (series often up to 46.1 µM), usual class: cytotoxic; actives 3.4% (n = 400,000); AID 1347076; further: nearly all actives have a fitted effect of over 60% in size
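Following 72 h at 37 degrees C with compound, KB-V1 cell viability was read by CellTiter-Glo luminescence, medium being phenol-red-free DMEM plus 10% FBS; concentration-response parameters came from normalized, curve-fitted qHTS data.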
IL1B secr inh – inhibitors of inflammasome signaling (IL-1 beta secretion); THP-1 LPS/ATP IL-1B secretion, AlphaLISA, 16 h; stronger effect = lower value; activity change, % at 57.5 µM; actives 4.7% (n = 360,000); AID 743279; in the data active means activity change below about -50%; inconclusive means mostly about -30% to -49%
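THP-1 cells pretreated 1 hr with compounds (up to 57.5 uM final), then stimulated with LPS (250 ng/mL final) plus ATP (1.25 mM final); secreted IL-1B measured by AlphaLISA after 16 hr, decreased signal indicating inhibition.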
KB-3-1 cytotox – kills parental KB-3-1 adenocarcinoma cells; KB-3-1 viability, CellTiter-Glo ATP luminescence, 72 h; actives 1.4% (n = 400,000); Potency, µM (series often up to 46.1 µM), most hits filed as cytotoxic; further: nearly all actives have a fitted effect of over 60% in size
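Multi-concentration cytotoxicity screen in KB-3-1 cells grown in DMEM lacking phenol red with 10% FBS. After 72 h at 37 °C with compound, ATP-dependent luminescence was recorded.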
MCF10A rerep – induces DNA re-replication in MCF 10a normal breast cells; MCF 10A DNA re-replication, Hoechst nuclear intensity, 48 h; Potency, µM (doses to about 46.1 µM), most hits filed as activators; actives 2.9% (n = 350,000); AID 624296; further: nearly all actives have a fitted effect of over 50% in size
Hits are given with their value; - = inactive; ? = inconclusive; . = no result given. Unless noted, the call rests on the fitted dose curve; in most records, active means well fitted curve in the direction sought with a large enough effect; inconclusive means small, poorly fitted or top-dose-only effect, or another doubt; inactive means no such curve, though single readings can be large; an effect the other way counts as inactive or inconclusive.

SMILES	SW480 rerep	KB-V1 MDR tox	IL1B secr inh	KB-3-1 cytotox	MCF10A rerep
CCN(C(=O)COc1nc(C)cc(C)c1C#N)c1ccccc1	-	?	-	-	?
CC(=O)NC(Cc1ccccc1)C(=O)N1CCN(C(=O)c2ccco2)CC1 (centres undefined)	-	-	-	-	-
CCOc1ccc(Br)cc1S(=O)(=O)NC1CC(C)(C)NC(C)(C)C1	0.52µM	-	-	-	-
C=CCN1C(C(=O)c2ccccc2)=C(OC(=O)COc2ccccc2)c2ccccc2S1(=O)=O	?	11.6µM	-	?	?
O=C1C(Br)=Cc2cccc3cccc1c23	-	-	-75	-	-
COc1ccc(Nc2nc(-c3sc(C)nc3C)cs2)cc1	1.5µM	1.6µM	-	5.8µM	?
c1ccc2c(NCCc3c[nH]c4ccccc34)c3ccccc3nc2c1	-	-	-57	-	-
COc1ccc(C(=O)CSc2cc(C)nc3nc(C)nn23)cc1OC	-	?	-96.9	-	-
O=C(C1CCCN(S(=O)(=O)c2ccccc2)C1)N1CCN(c2ccccc2)CC1 (centres undefined)	-	?	-	-	-
CC(=O)O[C@H]1CC(C)(C)C(=C=C/C(C)=C/C=C/C(C)=C/C=C/C=C(C)/C=C/C=C(\C)C(=O)C[C@@]23O[C@]2(C)C[C@@H](O)CC3(C)C)[C@](C)(O)C1	?	-	-63	-	?
C/C=C/C=N/Nc1nc(-c2ccc([N+](=O)[O-])cc2)cs1	-	-	-	-	-
COc1ccc(NC(=O)N(C)C[C@H]2Oc3c(NC(=O)Nc4ccc(C(F)(F)F)cc4)cccc3C(=O)N([C@H](C)CO)C[C@@H]2C)cc1	-	-	?	?	?
COc1ccc(N2CC(C(=O)Nc3nc4ccc(S(C)(=O)=O)cc4s3)CC2=O)cc1 (centres undefined)	-	-	-	-	?
O=C(O)[C@H]1CN(C/C=C/P(=O)(O)O)CCN1	-	.	.	.	-
COc1cc(/C=C(/C#N)c2nc3ccccc3[nH]2)ccc1OCC(=O)Nc1ccccc1C	-	1.8µM	-	?	18µM
CC(Nc1cc(N2CCNCC2)ccc1[N+](=O)[O-])c1ccccc1 (centres undefined)	-	-	?	-	-
COc1cccc(CNC(C)C(=O)Nc2ccc3c(c2)OCCO3)c1 (centres undefined)	-	?	-61	-	-
Cc1ccccc1Cn1nnc2c1C(=O)c1ccccc1C2=O	?	13µM	-	?	-
O=C(COc1ccccc1-c1nnc(-c2ccccc2)o1)Nc1ccc(Br)cc1F	.	-	.	-	.
CC(C)Cn1c(=O)c2ccccc2n2c(SCC(=O)N3c4ccccc4CC3C)nnc12 (centres undefined)	-	1.84µM	-	-	-
Cc1ccc(C)c(NC(=S)NCCc2ccc(F)cc2)c1	?	-	-66.8	-	?
O=C1NC[C@H](Cc2ccccc2)N(CCc2cc(C(F)(F)F)cc(C(F)(F)F)c2)C1=O	.	-	.	.	.
COCCNC(=S)N(CCc1c(C)[nH]c2ccc(F)cc12)Cc1cccs1	-	?	?	-	-
CCOC(=O)C1(C)CCCN1C(=O)c1ccc(C(=O)OC)cc1 (centres undefined)	.	-	-	-	.
Cc1cc(C)n(-c2ccc(C(=O)Nc3ccc(S(=O)(=O)N(C)C)cc3)cc2)n1	-	?	-	-	?
SMILES	SW480 rerep	KB-V1 MDR tox	IL1B secr inh	KB-3-1 cytotox	MCF10A rerep
CC1CN(S(=O)(=O)c2cccc3nsnc23)CC(C)O1 (centres undefined)	-	-	-	?	18µM
Cc1ccc(OC/C(=N\O)C(C)(C)C)c([N+](=O)[O-])c1	-	-	-82.3	-	-
O=C(COc1nsnc1N1CCOCC1)N/N=C/c1ccccc1O	18.4µM	?	-	-	?
Cc1cc(NC(=O)c2ccco2)c(=O)n(Cc2cccc(C(F)(F)F)c2)c1	-	-	-	-	?
Cc1nn(C)cc1/C=N/NC(=O)Cn1cncn1	-	-	-	-	-
Cc1cccc(OCCC(=O)Nc2ccc(Cl)cc2F)c1	-	-	-	-	-
C=CCNc1nc2cc(-c3ccccc3C)sc2c(=O)n1C	.	?	-	21µM	.
